Results reported in the supplement of paper PMC10849652.
About 8,800 targets were measured; listed, in parts, are those with a hit and a random draw of the rest. About 0.5% of all pairs of compound and target were hits.

How the values were obtained:
Test in all cases: log2 fold change, soluble protein after heating vs DMSO (PISA); higher = thermal stabilisation; K562 lysate, 10 uM; active = over 0.2 and 3.5 SD of the protein, either way, in both replicates (recomputed)
erlotinib = compound: C#Cc1cccc(Nc2ncnc3cc(OCCOC)c(OCCOC)cc23)c1 [erlotinib]
How it was run: (§1)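 Values give the log-two fold change in thermal stability against solvent controls, from duplicates. Crude K562 extract at 1 mg/mL protein, made by dounce homogenisation in PBS pH 7.4 with 1 mM MgCl2, was treated with 10 μM compound for 30 min. After 3 min heating across 48°C-58°C, aliquots were pooled, adjusted to 0.5% NP-40 at 4°C and centrifuged at 21,000xg for 90 min. The supernatant was measured by TMTpro 16plex LC-MS/MS with channel sums equalised.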

[1] = compound: C/C(=N\NC(=O)C1=CC(=CC=C1)S(=O)(=O)N2CCOCC2)/C3=C(C=CC(=C3)Cl)O
How it was run: as §1

[2] = compound: C1=CC(=CC=C1C2=NC3=C(N2)C=C(C=C3)C(=O)N)OC4=CC=C(C=C4)Cl
How it was run: as §1

[3] = compound: C1=CC2=C(C=CC(=C2)/C=C\3/C(=O)NC(=NCC4=CC=CS4)S3)N=C1
How it was run: as §1

[4] = compound: C1=CC2=NC=CN=C2C=C1/C=C/3\C(=O)NC(=O)S3
How it was run: as §1

[5] = compound: C1=CC=C(C=C1)C2=NC(=C(N2)C3=CC=NC=C3)C4=CC(=C(C=C4)Cl)O
How it was run: as §1

[6] = compound: C1=CC=C2C(=C1)C3=NNC4=CC=CC(=C43)C2=O
How it was run: as §1

[7] = compound: C1CCN(C1)C(=O)NC2=CC=CC(=C2)NC3=NC=C(C(=N3)NCCC4=CN=CN4)Br
How it was run: as §1

[8] = compound: C1CN(CCC1(CC2=CC=C(C=C2)Cl)N)C3=NC=NC4=C3C=CN4
How it was run: as §1

IRAK-1-4 Inhibitor I = compound: C1COCCN1CCN2C3=CC=CC=C3N=C2NC(=O)C4=CC(=CC=C4)[N+](=O)[O-] [IRAK-1-4 Inhibitor I]
How it was run: as §1

ibrutinib = compound: C=CC(=O)N1CCC[C@@H](n2nc(-c3ccc(Oc4ccccc4)cc3)c3c(N)ncnc32)C1 [ibrutinib]
How it was run: as §1

[9] = compound: CC(=O)c1cnc2ccc(-c3cc(Cl)c(O)c(Cl)c3)nc2c1N[C@H]1CC[C@H](CN(C)C)CC1
How it was run: as §1

ralimetinib = compound: CC(C)(C)Cn1c(N)nc2ccc(-c3[nH]c(C(C)(C)C)nc3-c3ccc(F)cc3)nc21 [ralimetinib]
How it was run: as §1

[10] = compound: CC(C)(O)CC(=O)NCCn1ccc2ncnc(Nc3ccc(Oc4cccc(C(F)(F)F)c4)c(Cl)c3)c21
How it was run: as §1

[11] = compound: CC(C)C1=C2N=C(C=C(N2N=C1)NCC3=CC=CC=C3)NCCCCCCN
How it was run: as §1

[12] = compound: CC1=C(C(CC(=O)N1)C2=CC=C(C=C2)C(F)(F)F)C(=O)NC3=C(C=C4C(=C3)C=NN4)F
How it was run: as §1

[13] = compound: CC1=C(C2=C(C=C1)C(=O)C3=CC=CC=C3N2CCCN)C
How it was run: as §1

[14] = compound: CC1=C(C=C(C=C1)NC(=O)C2=CC(=CC=C2)C(C)(C)C#N)NC3=CC4=C(C=C3)N=CN(C4=O)C
How it was run: as §1

[15] = compound: CC1=C(C=C(C=C1)NC(=O)C2=CC(=CC=C2)N(C)C)NC(=O)C3=CC=C(C=C3)O
How it was run: as §1

[16] = compound: CC1=CC=C(C=C1)SC2=C3C=C(SC3=CN=C2)C(=O)N
How it was run: as §1

Measured: log2 fold change

CHD4 isoform 2 (UniProt Q14839)
UniProt Q14839, sequence (Q14839 whole entry, looked up): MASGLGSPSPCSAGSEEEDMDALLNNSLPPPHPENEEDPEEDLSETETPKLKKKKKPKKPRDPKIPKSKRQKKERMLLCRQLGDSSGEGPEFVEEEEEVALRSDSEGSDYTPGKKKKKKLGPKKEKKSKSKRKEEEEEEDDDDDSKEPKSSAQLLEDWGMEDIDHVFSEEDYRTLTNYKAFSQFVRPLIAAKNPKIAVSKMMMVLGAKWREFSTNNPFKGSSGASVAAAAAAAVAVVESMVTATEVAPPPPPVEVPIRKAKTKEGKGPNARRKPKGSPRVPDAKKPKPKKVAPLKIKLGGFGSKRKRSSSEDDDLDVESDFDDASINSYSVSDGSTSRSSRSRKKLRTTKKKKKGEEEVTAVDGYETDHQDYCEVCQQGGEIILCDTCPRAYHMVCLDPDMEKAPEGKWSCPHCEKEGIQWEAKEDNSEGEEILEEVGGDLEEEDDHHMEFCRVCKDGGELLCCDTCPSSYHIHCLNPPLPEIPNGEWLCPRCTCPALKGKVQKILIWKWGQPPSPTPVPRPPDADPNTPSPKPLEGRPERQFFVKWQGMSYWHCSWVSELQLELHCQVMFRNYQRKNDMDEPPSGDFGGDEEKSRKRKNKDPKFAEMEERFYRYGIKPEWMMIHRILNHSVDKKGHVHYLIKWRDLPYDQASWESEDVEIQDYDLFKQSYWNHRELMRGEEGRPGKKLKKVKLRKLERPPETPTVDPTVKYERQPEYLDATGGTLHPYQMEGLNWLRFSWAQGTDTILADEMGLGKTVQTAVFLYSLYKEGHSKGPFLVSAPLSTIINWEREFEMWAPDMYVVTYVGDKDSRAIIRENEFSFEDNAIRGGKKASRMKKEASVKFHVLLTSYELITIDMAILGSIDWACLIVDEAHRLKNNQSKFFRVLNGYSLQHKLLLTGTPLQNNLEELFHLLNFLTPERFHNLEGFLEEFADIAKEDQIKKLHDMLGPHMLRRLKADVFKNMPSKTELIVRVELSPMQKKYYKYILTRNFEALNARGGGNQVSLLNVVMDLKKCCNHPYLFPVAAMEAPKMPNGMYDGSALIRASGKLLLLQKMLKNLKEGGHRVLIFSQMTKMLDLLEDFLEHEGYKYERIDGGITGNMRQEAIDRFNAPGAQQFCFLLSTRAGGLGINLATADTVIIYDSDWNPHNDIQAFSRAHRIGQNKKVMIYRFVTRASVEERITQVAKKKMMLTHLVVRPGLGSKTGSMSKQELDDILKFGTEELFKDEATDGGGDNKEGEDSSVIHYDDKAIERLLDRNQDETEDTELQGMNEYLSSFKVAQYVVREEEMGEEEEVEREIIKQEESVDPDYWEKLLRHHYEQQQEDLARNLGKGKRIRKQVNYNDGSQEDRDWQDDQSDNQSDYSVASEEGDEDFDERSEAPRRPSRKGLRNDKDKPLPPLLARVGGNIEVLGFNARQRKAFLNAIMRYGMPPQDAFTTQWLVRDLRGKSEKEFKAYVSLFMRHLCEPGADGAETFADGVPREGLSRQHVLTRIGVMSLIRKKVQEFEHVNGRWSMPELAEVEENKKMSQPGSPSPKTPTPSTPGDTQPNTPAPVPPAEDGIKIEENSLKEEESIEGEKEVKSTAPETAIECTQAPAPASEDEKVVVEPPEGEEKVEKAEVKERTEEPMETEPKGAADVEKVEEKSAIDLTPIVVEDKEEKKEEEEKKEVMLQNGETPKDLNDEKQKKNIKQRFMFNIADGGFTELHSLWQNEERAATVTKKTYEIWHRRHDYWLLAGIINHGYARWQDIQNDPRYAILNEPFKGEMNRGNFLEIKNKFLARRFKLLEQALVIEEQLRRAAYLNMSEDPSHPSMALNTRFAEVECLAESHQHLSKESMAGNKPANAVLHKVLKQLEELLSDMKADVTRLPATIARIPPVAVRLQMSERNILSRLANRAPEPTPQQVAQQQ
inactive: erlotinib -0.02 | [1] 0.009 | [2] 0.007 | [3] 0.004 | [4] -0.016 | [5] -0.004 | [6] -0.013 | [7] -0.013 | [8] 0.031 | IRAK-1-4 Inhibitor I -0.015 | ibrutinib -0.003 | [9] -0.008 | ralimetinib 0.026 | [10] 0.011 | [11] 0.025 | [12] 0.001 | [13] -0.037 | [14] 0.004 | [15] 0.006 | [16] 0.022

CCDC47 (UniProt Q96A33)
inactive: erlotinib 0.02 | [1] 0.003 | [2] -0.071 | [3] 0.009 | [4] 0.022 | [5] -0.03 | [6] -0.093 | [7] -0.007 | [8] 0.024 | IRAK-1-4 Inhibitor I 0.003 | ibrutinib 0 | [9] 0.002 | ralimetinib 0.01 | [10] -0.063 | [11] -0.042 | [12] 0.044 | [13] -0.002 | [14] 0.041 | [15] 0.045 | [16] -0.013

ATXN2 (UniProt Q99700)
UniProt Q99700, sequence (Q99700 whole entry, looked up): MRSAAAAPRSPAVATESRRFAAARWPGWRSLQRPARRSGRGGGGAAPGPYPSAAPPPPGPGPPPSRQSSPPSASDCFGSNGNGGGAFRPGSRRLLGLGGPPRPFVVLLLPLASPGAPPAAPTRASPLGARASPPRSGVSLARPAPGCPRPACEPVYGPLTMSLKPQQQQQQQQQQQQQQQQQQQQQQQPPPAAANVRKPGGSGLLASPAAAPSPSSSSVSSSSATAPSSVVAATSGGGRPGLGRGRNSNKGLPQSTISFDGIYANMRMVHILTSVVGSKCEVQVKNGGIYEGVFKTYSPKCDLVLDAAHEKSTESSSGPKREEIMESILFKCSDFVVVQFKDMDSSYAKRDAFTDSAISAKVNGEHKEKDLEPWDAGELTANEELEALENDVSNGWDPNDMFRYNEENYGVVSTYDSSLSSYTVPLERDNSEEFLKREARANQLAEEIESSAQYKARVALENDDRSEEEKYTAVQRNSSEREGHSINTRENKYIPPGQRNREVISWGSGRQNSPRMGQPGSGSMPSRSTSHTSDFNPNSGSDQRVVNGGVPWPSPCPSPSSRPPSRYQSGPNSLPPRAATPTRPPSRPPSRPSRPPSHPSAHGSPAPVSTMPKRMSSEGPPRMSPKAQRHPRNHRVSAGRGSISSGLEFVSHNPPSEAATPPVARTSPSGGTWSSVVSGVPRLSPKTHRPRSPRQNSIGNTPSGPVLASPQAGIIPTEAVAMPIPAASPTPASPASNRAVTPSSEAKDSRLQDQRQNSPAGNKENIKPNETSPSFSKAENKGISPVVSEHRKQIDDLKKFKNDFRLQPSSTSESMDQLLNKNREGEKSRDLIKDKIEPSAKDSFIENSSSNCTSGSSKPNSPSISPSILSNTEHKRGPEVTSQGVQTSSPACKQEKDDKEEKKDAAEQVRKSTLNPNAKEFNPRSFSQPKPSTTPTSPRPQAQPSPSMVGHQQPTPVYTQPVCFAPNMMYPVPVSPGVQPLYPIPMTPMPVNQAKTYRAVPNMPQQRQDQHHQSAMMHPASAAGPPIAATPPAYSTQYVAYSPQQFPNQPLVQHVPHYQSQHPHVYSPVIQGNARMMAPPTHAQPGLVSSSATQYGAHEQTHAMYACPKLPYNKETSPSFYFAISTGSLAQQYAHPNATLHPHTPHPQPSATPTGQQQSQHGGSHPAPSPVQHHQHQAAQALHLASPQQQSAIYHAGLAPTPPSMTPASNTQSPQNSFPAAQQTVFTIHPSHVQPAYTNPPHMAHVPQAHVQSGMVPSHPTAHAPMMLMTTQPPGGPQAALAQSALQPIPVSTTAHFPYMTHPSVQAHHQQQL
inactive: erlotinib 0.007 | [1] -0.015 | [2] 0.063 | [3] -0.006 | [4] -0.041 | [5] -0.005 | [6] -0.022 | [7] 0.026 | [8] 0.014 | IRAK-1-4 Inhibitor I 0.016 | ibrutinib -0.007 | [9] -0.011 | ralimetinib -0.002 | [10] 0 | [11] 0.016 | [12] 0.013 | [13] -0.022 | [14] -0.02 | [15] 0.041 | [16] -0.021

ATP13A1 (UniProt Q9HD20)
inactive: erlotinib 0.02 | [1] -0.09 | [2] -0.153 | [3] 0.024 | [4] -0.026 | [5] 0.02 | [6] -0.054 | [7] -0.04 | [8] 0.033 | IRAK-1-4 Inhibitor I 0.015 | ibrutinib -0.021 | [9] 0.048 | ralimetinib 0.029 | [10] -0.104 | [11] 0.036 | [12] 0.005 | [13] -0.089 | [14] -0.108 | [15] 0.062 | [16] 0.007

C19orf54 (UniProt Q5BKX5)
UniProt Q5BKX5, sequence (Q5BKX5 whole entry, looked up): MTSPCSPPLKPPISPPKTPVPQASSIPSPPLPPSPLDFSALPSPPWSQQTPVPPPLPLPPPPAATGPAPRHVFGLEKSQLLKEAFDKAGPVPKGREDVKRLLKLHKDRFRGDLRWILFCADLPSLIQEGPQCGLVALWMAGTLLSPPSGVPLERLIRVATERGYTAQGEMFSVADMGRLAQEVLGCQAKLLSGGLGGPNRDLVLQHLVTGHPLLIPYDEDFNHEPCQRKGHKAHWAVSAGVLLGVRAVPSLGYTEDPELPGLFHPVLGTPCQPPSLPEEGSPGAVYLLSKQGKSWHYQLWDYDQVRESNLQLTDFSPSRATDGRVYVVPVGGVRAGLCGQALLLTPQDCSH
inactive: erlotinib -0.012 | [1] 0.042 | [2] 0.035 | [3] -0.025 | [4] 0.019 | [5] -0.004 | [6] 0.022 | [7] -0.012 | [8] -0.012 | IRAK-1-4 Inhibitor I 0.054 | ibrutinib 0.041 | [9] 0.003 | ralimetinib -0.018 | [10] -0.055 | [11] 0.028 | [12] 0.012 | [13] 0.06 | [14] -0.041 | [15] 0.013 | [16] 0.063

CARD11 (UniProt Q9BXL7)
inactive: erlotinib -0.03 | [1] -0.051 | [2] 0.016 | [3] 0.061 | [4] -0.168 | [5] -0.048 | [6] -0.022 | [7] -0.042 | [8] 0.013 | IRAK-1-4 Inhibitor I -0.01 | ibrutinib -0.097 | [9] -0.023 | ralimetinib -0.02 | [10] 0.003 | [11] -0.075 | [12] -0.041 | [13] 0.025 | [14] 0.01 | [15] 0.051 | [16] -0.143

ATRIP (UniProt Q8WXE1)
UniProt Q8WXE1, sequence (Q8WXE1 whole entry, looked up): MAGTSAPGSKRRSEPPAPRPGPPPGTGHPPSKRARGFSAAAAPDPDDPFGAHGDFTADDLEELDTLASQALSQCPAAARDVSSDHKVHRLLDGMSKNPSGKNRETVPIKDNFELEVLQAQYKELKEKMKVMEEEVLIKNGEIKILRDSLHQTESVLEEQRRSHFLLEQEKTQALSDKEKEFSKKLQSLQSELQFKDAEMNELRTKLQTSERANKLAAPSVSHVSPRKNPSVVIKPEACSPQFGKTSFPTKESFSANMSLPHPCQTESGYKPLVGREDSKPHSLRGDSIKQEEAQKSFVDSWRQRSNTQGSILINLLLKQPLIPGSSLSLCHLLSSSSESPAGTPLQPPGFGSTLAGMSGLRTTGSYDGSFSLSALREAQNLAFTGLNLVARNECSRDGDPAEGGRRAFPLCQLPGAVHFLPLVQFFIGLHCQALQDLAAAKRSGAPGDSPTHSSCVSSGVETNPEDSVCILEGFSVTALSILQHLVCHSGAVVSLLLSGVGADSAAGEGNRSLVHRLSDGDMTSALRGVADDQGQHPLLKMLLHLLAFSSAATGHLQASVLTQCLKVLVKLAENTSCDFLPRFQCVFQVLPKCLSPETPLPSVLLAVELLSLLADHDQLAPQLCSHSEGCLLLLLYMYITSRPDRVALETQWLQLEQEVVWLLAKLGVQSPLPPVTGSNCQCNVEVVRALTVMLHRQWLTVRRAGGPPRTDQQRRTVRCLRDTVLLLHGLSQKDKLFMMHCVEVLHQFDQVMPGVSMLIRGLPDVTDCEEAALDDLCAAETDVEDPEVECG
inactive: erlotinib -0.009 | [1] 0.032 | [2] -0.023 | [3] 0.227 | [4] 0.046 | [5] 0.064 | [6] 0.266 | [7] -0.059 | [8] -0.057 | IRAK-1-4 Inhibitor I 0.015 | ibrutinib 0.019 | [9] 0.129 | ralimetinib -0.007 | [10] -0.014 | [11] -0.048 | [12] 0.063 | [13] 0.005 | [14] -0.008 | [15] -0.008 | [16] -0.019

CENPQ (UniProt Q7L2Z9)
UniProt Q7L2Z9, sequence (Q7L2Z9 whole entry, looked up): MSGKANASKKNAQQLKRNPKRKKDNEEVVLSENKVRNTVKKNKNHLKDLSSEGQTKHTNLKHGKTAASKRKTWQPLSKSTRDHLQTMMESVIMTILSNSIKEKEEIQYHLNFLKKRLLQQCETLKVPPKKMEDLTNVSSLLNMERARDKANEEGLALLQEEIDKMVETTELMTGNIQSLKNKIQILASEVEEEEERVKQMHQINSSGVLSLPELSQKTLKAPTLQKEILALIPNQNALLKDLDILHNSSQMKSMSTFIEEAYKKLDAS
inactive: erlotinib -0.064 | [1] -0.011 | [2] 0.057 | [3] 0.098 | [4] 0.078 | [5] 0.016 | [6] 0.033 | [7] -0.069 | [8] 0.111 | IRAK-1-4 Inhibitor I -0.012 | ibrutinib 0.009 | [9] 0.162 | ralimetinib 0.029 | [10] -0.002 | [11] 0.005 | [12] 0.097 | [13] -0.153 | [14] -0.057 | [15] -0.075 | [16] 0.013
